These results are taken from PubChem BioAssay (EPA / NIEHS).

Records with an inconclusive call do not appear. Calls of active or inactive are those of the source. Rule for the calls, unless noted: active = hit-call score of the fitted dose curve at least 0.9, where 1 is the maximum; inactive = score below 0.9.

For orientation: AC50 means the midpoint of the concentration-response curve, whichever way the signal moves.

The nature of assay [1]: ACEA_ER_80hr: ACEA Biosciences xCELLigence Real-Time Cell Analysis on Estrogen Receptor Agonism for Proliferation (AID 2282667; active = hit-call score of the fitted dose curve at least 0.9, where 1 is the maximum). The note with it: T47D proliferation, impedance (xCELLigence), 80 h. The essentials:
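Real-time impedance growth kinetics of human T-47D breast cells read 80 h after dosing, gain-of-signal fitted relative to DMSO. Compounds: 1:4 serial series, top final concentration 100 uM, n = 2.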

Assay [2] is described as follows: ATG_CRE_CIS: Attagene CIS-FACTORIAL HepG2 Assay for human cAMP Responsive Element (CRE) binding protein 3 (AID 2282926). As to conditions: HepG2 CRE cis-reporter, Attagene multiplexed mRNA; actives raise or lower the signal. In short, it runs like this:
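Multiplexed transcription-unit reporters transfected into HepG2; 24 h dosing; RT-PCR/capillary electrophoresis fluorescence read-out; bidirectional fit vs DMSO.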

For assay [3], the target named is CCAAT/enhancer-binding protein beta (Homo sapiens) (UniProt P17676). The assay can be described thus: ATG_C_EBP_CIS: Attagene CIS-FACTORIAL HepG2 Assay for human CCAAT/Enhancer Binding Protein (C/EBP) beta (AID 2282927). As to conditions: HepG2 Attagene cis-factorial transcription factor reporter; actives raise or lower the signal. In short, it runs like this:
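Endogenous C/EBPb-driven reporter transcripts measured in transfected human HepG2 cells at 24 h via RT-PCR and capillary electrophoresis of labelled fragments. Activity fitted in both directions relative to DMSO baseline.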

A short description of assay [4]: ATG_CMV_CIS: Attagene CIS-FACTORIAL HepG2 Assay for human CMV (Internal Marker) (AID 2282928).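 Note: endpoint acts as a background internal control marker rather than a target.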 As to conditions: HepG2 CMV promoter reporter, transcription factor profiling; actives raise or lower the signal. The essentials: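 After transient transfection of HepG2 with reporter transcription units driven by cis-regulatory promoters, cells receive test chemical for 24 h. Labeled reporter amplicons, digested with HpaI, are sized and quantified by capillary electrophoresis against DMSO.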

A short description of assay [5]: ATG_DR4_LXR_CIS: Attagene CIS-FACTORIAL HepG2 Assay for human Liver X Receptor (LXR), DR4 submotif (AID 2282929). The note with it: HepG2 Attagene DR4 cis-reporter, mRNA transcription; actives raise or lower the signal. The essentials: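 Transiently transfected HepG2 liver cells; cis-regulated reporters; 24 h dosing. RT-PCR plus CE read-out of reporter mRNA. DMSO baseline, bidirectional curve fitting.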

In assay [6] the target is Aryl hydrocarbon receptor (Homo sapiens) (UniProt P35869). The experiment in a line: ATG_Ahr_CIS: Attagene CIS-FACTORIAL HepG2 Assay for human Aryl Hydrocarbon Receptor (Ahr) (AID 2282930). As to conditions: HepG2 AhR cis-factorial reporter transcription; actives raise or lower the signal. The essentials: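 Reporter mRNA levels, quantified by RT-PCR and fluorescent capillary electrophoresis, reflect endogenous AhR transcriptional activity in HepG2 cells carrying transfected cis-promoter reporter constructs. Readout at 24 h post-dose; gain or loss fitted against DMSO baseline.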
Sequence of Aryl hydrocarbon receptor (Homo sapiens) (P35869 whole entry, looked up): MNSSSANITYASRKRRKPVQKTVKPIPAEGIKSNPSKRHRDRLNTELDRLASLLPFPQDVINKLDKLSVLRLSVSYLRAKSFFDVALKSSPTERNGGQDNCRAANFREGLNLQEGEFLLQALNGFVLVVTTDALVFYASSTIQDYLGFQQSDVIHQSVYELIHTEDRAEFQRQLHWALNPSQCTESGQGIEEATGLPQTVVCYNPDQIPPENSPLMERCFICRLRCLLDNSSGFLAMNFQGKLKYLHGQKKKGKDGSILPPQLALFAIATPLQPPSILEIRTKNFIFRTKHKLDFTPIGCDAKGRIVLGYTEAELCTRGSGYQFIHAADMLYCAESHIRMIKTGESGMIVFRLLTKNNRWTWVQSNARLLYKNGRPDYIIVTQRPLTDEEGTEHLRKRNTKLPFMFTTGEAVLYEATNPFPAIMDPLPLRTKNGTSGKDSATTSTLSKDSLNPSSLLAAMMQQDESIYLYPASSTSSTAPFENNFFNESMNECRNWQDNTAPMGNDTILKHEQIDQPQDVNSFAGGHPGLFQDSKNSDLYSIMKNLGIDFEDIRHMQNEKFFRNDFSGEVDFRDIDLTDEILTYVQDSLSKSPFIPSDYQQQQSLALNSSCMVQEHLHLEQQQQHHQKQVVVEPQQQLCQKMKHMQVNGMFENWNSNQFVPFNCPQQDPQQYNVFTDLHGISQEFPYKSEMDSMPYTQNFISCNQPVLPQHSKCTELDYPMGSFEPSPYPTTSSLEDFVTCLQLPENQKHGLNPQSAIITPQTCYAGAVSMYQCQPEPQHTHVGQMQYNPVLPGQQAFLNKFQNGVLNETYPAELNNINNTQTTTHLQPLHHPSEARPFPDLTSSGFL

Assay [7] can be described thus: ATG_AP_1_CIS: Attagene CIS-FACTORIAL HepG2 Assay for human Activator Protein 1 (AP-1) (AID 2282931). As to conditions: HepG2 Attagene cis-factorial AP-1 reporter mRNA; actives raise or lower the signal. The essentials:
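We transfected HepG2 cells transiently with a set of cis-regulated reporter transcription units, dosed them for 24 h, and quantified reporter mRNA via RT-PCR and capillary electrophoresis, scoring gain or loss of signal relative to DMSO.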

Assay [8] in a line: ATG_AP_2_CIS: Attagene CIS-FACTORIAL HepG2 Assay for human Activator Protein 2 (AP-2) (AID 2282932). As to conditions: HepG2 AP-2 cis-reporter, Attagene transcription factor profiling; actives raise or lower the signal. In short, it runs like this: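 Step one: transient transfection of HepG2 with reporter transcription units. Step two: 24 h chemical exposure. Step three: RNA extraction, RT-PCR, labelled fragment analysis by capillary electrophoresis; DMSO serves as baseline.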

Assay [9] in a line: ATG_BRE_CIS: Attagene CIS-FACTORIAL HepG2 Assay for human Bone Morphogenetic Protein (BMP) Response Element (BRE) (AID 2282933). The note with it: HepG2 BMP response element reporter, Attagene transcription factor profiling; actives raise or lower the signal. In short, it runs like this: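 Fluorescence-labelled reporter cDNA fragments, separated by capillary electrophoresis, gave the signal for this component of a 52-readout multiplex. HepG2 cells were transfected, exposed to chemicals for 24 h, and compared with DMSO using bidirectional fitting.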

Assay [10] deals with Retinoic acid receptor alpha (Homo sapiens) (UniProt P10276). The experiment in a line: ATG_DR5_RAR_CIS: Attagene CIS-FACTORIAL HepG2 Assay for human Retinoic Acid Receptor Alpha (RARE), DR5 submotif (AID 2282934). The note with it: HepG2 Attagene cis-factorial RARE DR5 reporter, mRNA; actives raise or lower the signal. The essentials:
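Reporter transcripts from a DR5-regulated unit, measured via RT-PCR plus capillary electrophoresis, reflect endogenous RAR activity in transiently transfected human HepG2 liver cells. Exposure lasted 24 h; gain or loss of signal scored against DMSO.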

In assay [11] the target is Transcription factor E2F1 (Homo sapiens) (UniProt Q01094). The assay can be described thus: ATG_E2F_CIS: Attagene CIS-FACTORIAL HepG2 Assay for human E2F Transcription Factor 1 (AID 2282935). The note with it: HepG2 Attagene cis-reporter, E2F reporter RNA transcripts; actives raise or lower the signal. The essentials:
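Total RNA from 24 h-treated, reporter-transfected HepG2 cells undergoes DNase I treatment, oligo(dT) reverse transcription, PCR and 6-FAM primer extension before capillary electrophoresis.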

Assay [12] in a line: ATG_E_Box_CIS: Attagene CIS-FACTORIAL HepG2 Assay for human Enhancer Box (E-box) (AID 2282936). As to conditions: HepG2 E-box cis-reporter transcription, actives raise or lower the signal. In short, it runs like this:
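DMSO served as negative control and baseline for bidirectional fitting. Human hepatoma HepG2 cells, transiently transfected with cis-reporter constructs, were dosed 24 h; reporter mRNA read by RT-PCR and capillary electrophoresis.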

A short description of assay [13]: ATG_M_61_CIS: Attagene CIS-FACTORIAL HepG2 Assay for M61 Transcription Factor (Internal Marker) (AID 2282937). As to conditions: HepG2 Attagene CIS-FACTORIAL M61 internal marker reporter; actives raise or lower the signal. The essentials: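 Multiplexed reporter mRNA assay, HepG2 human hepatoma cells, 24 h treatment. Signal: FAM-labelled, HpaI-digested RT-PCR fragments by CE. Fit: bidirectional, baseline DMSO.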

Assay [14] is described as follows: ATG_EGR_CIS: Attagene CIS-FACTORIAL HepG2 Assay for human Early Growth Response 1 (EGR1) (AID 2282938). The note with it: HepG2 Attagene CIS-FACTORIAL EGR reporter mRNA; actives raise or lower the signal. In short, it runs like this: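 Multiplexed cis-reporter system in human hepatoma HepG2 cells, transiently transfected. Cells are dosed for 24 h; reporter transcripts are amplified, fluorescently tagged and sized by capillary electrophoresis, with DMSO as negative control.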

Assay [15] can be described thus: ATG_M_19_CIS: Attagene CIS-FACTORIAL HepG2 Assay for M19 Transcription Factor (Internal Marker) (AID 2282939). As to conditions: HepG2 Attagene CIS-FACTORIAL M19 internal marker reporter; actives raise or lower the signal. In short, it runs like this:
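HepG2, MRTU transient transfection, 24 h dosing. Total RNA → RT-PCR → 6-FAM primer extension → HpaI digest → CE fluorescence. Bidirectional curve fit, DMSO negative control.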

Assay [16] can be described thus: ATG_ERE_CIS: Attagene CIS-FACTORIAL HepG2 Assay for Estrogen Response Element (ERE) (AID 2282940). The note with it: HepG2 ERE cis-reporter, Attagene RNA transcript; actives raise or lower the signal. In short, it runs like this:
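After a 24 h chemical treatment, RNA from reporter-transfected HepG2 cells is reverse-transcribed, PCR-amplified and fluorescently labelled. Fragments separated by capillary electrophoresis give reporter signal; DMSO serves as negative control.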

Assay [17] in a line: ATG_Ets_CIS: Attagene CIS-FACTORIAL HepG2 Assay for human Erythroblast Transformation Specific (ETS) (AID 2282941). The note with it: HepG2 ETS cis-reporter transcription, actives raise or lower the signal. In short, it runs like this:
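Human HepG2 hepatoma cells were transiently transfected with promoter-driven reporter constructs and treated for 24 hours. Reporter transcripts were quantified by RT-PCR with fluorescent primer extension; bidirectional curve fitting used DMSO as reference.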

The target in assay [18] is Hepatocyte nuclear factor 3-beta (Homo sapiens) (UniProt Q9Y261). The assay can be described thus: ATG_FoxA2_CIS: Attagene CIS-FACTORIAL HepG2 Assay for human Forkhead box A2 (FOXA2) (AID 2282942). As to conditions: HepG2 cis-reporter transcription factor activity, 24 h; actives raise or lower the signal. In short, it runs like this: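 Multiplexed cis-element reporter assay in transiently transfected HepG2. Twenty-four hours post-dosing, RNA was reverse-transcribed, amplified, FAM-labelled, HpaI-digested and separated by CE. Activity gain or loss relative to DMSO.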
Sequence of Hepatocyte nuclear factor 3-beta (Homo sapiens) (Q9Y261 whole entry, looked up): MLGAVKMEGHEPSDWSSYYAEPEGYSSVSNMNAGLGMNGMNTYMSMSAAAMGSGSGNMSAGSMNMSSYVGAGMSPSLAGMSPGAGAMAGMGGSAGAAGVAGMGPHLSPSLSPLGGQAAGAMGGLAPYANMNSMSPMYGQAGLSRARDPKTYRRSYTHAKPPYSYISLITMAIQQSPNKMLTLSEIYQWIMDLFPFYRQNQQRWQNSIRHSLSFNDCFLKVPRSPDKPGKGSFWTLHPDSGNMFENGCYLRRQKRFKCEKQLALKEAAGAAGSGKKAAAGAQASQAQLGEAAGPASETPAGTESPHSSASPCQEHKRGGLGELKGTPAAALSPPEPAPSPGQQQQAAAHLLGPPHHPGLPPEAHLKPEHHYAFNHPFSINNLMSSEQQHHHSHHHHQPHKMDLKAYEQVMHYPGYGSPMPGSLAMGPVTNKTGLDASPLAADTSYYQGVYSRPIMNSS

Assay [19] in a line: ATG_FoxO_CIS: Attagene CIS-FACTORIAL HepG2 Assay for human Forkhead box O (FoxO) (AID 2282943). As to conditions: HepG2 Attagene cis-reporter, FoxO element, mRNA; actives raise or lower the signal. The essentials:
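Endogenous transcription factor activity read from multiplexed cis-promoter reporter transcripts in transiently transfected HepG2, 24 h after dosing. Reporter RNA measured via RT-PCR plus capillary electrophoresis of FAM-labeled products; gain or loss relative to DMSO.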

A short description of assay [20]: ATG_GATA_CIS: Attagene CIS-FACTORIAL HepG2 Assay for human GATA Binding Protein (AID 2282944). The note with it: HepG2 GATA cis-element reporter, Attagene multiplex mRNA; actives raise or lower the signal. In short, it runs like this:
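Cells: HepG2, transiently transfected with cis-regulated reporter transcription units. Exposure: 24 h. Detection: RT-PCR plus capillary electrophoresis of FAM-labeled fragments. Analysis: bidirectional, DMSO as baseline.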

Sequence of CCAAT/enhancer-binding protein beta (Homo sapiens) (P17676 whole entry, looked up, the tested form may be a part): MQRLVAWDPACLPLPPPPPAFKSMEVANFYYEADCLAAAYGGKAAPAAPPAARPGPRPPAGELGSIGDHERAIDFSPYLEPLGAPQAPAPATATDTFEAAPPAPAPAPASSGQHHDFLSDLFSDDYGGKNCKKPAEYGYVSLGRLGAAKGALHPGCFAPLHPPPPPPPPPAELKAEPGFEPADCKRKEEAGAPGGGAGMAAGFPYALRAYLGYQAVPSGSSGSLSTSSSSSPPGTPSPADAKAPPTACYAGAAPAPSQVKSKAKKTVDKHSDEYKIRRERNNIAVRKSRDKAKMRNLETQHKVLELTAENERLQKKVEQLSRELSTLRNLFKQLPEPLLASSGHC
Sequence of Transcription factor E2F1 (Homo sapiens) (Q01094 whole entry, looked up): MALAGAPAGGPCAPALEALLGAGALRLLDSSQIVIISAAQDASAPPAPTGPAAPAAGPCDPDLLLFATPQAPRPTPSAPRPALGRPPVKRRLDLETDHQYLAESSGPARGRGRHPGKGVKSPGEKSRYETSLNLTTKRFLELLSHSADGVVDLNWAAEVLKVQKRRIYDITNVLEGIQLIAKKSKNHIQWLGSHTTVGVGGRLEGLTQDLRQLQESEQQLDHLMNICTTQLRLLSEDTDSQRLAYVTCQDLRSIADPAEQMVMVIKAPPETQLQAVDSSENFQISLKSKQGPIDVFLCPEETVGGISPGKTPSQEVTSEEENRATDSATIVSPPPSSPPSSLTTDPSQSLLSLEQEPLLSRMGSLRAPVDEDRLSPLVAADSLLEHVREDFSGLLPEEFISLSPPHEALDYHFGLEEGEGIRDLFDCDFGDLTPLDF
Sequence of Retinoic acid receptor alpha (Homo sapiens) (P10276 whole entry, looked up): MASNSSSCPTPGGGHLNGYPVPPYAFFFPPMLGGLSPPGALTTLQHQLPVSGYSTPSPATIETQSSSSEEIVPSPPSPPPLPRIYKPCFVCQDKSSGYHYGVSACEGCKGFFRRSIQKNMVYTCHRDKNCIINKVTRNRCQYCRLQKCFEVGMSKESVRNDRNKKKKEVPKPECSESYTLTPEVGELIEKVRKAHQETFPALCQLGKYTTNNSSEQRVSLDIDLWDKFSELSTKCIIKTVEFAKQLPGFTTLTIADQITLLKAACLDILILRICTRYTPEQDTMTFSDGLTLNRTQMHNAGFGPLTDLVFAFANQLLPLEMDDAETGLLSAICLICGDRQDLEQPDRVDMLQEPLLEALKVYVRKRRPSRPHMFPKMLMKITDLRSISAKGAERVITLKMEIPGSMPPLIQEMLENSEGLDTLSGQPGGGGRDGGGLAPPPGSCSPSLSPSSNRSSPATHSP

For `NCC(F)(F)C(F)(F)C(F)(F)C(F)(F)C(F)(F)C(F)(F)F`, the result in assay [1], in [2], in assay [3], in [4], in assay [5] and in assay [6] was inactive. Moreover, the compound was classed as inactive in assay [7], in assay [8], in assay [9], in assay [10], in [11] and in assay [12]. In addition, the outcome in [13], in assay [14], in assay [15], in assay [16], in [17] and in [18] was inactive. The outcome in assay [19] and in [20] was inactive.
Take `O=C=NCc1cccc(CN=C=O)c1`: the result in assay [1], in assay [2], in assay [3], in assay [4], in assay [5] and in assay [6] was inactive. Besides, the outcome in [7], in [8], in assay [9], in assay [10], in assay [11] and in assay [12] was inactive. For the same compound, the compound was classed as inactive in assay [13], in assay [14], in assay [15], in [16], in assay [17] and in assay [18]. For the same compound, the compound was called inactive in assay [19] and in assay [20].
As to `O=C(O)C(F)(F)C(F)(F)C(F)(F)C(=O)O`, the call in [1], in [2], in [3], in assay [4], in assay [5] and in assay [6] was inactive. Further, the outcome in [7], in [8], in assay [9], in [10], in assay [11] and in assay [12] was inactive. Also, the result in [13], in assay [14], in [15], in assay [16], in assay [17] and in assay [18] was inactive. Besides, the outcome in assay [19] and in assay [20] was inactive.
For the compound `CCN(CC)c1ccc(C=O)cc1`, the AC50 in [1] is 0.0998 µM (active); in assay [15] it was 25.8 µM (active); in [17] it was 26 µM (active). In addition, the compound was called inactive in assay [2], in assay [3], in assay [4], in assay [5], in [6] and in [7]. For the same compound, the outcome in [8], in assay [9], in assay [10], in [11], in assay [12] and in assay [13] was inactive. Moreover, the compound was called inactive in [14], in assay [16], in assay [18], in [19] and in assay [20].
Take `Cc1cc(=O)[nH]c(C(C)C)n1`: the result in assay [1], in assay [2], in assay [3], in assay [4], in assay [5] and in [6] was inactive. The compound was classed as inactive in assay [7], in assay [8], in assay [9], in assay [10], in assay [11] and in [12]. Moreover, the call in assay [13], in assay [14], in assay [15], in [16], in assay [17] and in [18] was inactive. Further, the compound was called inactive in assay [19] and in assay [20].
Consider `N#CCCOCCC#N`, for which the call in assay [1], in assay [2], in assay [3], in assay [4], in assay [5] and in assay [6] was inactive. Moreover, the compound was classed as inactive in assay [7], in assay [8], in [9], in assay [10], in assay [11] and in assay [12]. Also, the outcome in [13], in [14], in assay [15], in assay [16], in assay [17] and in assay [18] was inactive. Moreover, the outcome in assay [19] and in assay [20] was inactive.
As for `FC(F)(F)C(F)(F)C(F)(F)C(F)(F)C(F)(F)C(F)(F)CC[Si](Cl)(Cl)Cl`, the compound was called inactive in assay [1], in assay [2], in assay [3], in assay [4], in [5] and in [6]. The call in [7], in [8], in assay [9], in [10], in [11] and in [12] was inactive. The outcome in assay [13], in [14], in [15], in [16], in assay [17] and in assay [18] was inactive. In addition, the compound was called inactive in [19] and in [20].
